Records with an inconclusive call do not appear. Active and inactive are the calls of the source. Unless noted, calls follow the shape of the full dose curve.
Key:
[1] = Nuclear factor erythroid 2-related factor 2/antioxidant responsive element (Nrf2/ARE) small molecule agonists: qHTS cell viability counter screen in human keratinocytes (AID 1919968; active = well fitted curve in the direction sought with a large enough effect in the repeat runs; an effect the other way counts as inactive or inconclusive; also: nearly all actives have a fitted effect of over 55% in size)
Summary of the method: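 HaCaT ARE reporter line, 1,500 cells/well; 5 h settle, 37 C/5% CO2; cpd in DMSO pinned; 23 h exposure; CellTiter-Fluor, 1 h; fluorescence.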

[2] = Nuclear factor erythroid 2-related factor 2/antioxidant responsive element (Nrf2/ARE) small molecule agonists: luciferase reporter gene qHTS assay in human keratinocytes (AID 1919969); also: nearly all actives have a fitted effect of over 35% in size
[3] = target: Gonadotropin-releasing hormone receptor (Homo sapiens) (UniProt P30968); assay: Human gonadotropin-releasing hormone receptor (GnRHR) small molecule agonists, calcium flux assay in GnRHR-HEK293 cells (AID 1920063); also: nearly all actives have a fitted effect of over 35% in size
Chain of Gonadotropin-releasing hormone receptor (Homo sapiens) (P30968 whole entry, looked up): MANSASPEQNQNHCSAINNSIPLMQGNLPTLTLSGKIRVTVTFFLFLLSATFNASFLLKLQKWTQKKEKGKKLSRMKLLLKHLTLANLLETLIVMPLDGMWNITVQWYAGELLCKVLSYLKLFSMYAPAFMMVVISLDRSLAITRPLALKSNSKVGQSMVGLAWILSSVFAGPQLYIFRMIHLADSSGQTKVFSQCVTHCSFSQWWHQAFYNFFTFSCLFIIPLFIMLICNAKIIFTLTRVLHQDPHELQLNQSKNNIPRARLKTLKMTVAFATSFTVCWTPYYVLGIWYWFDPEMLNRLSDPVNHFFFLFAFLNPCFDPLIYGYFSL
Summary of the method: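 GnRHR-HEK293, 1500 cells/well, 18 h 37 C/5% CO2; Ca dye 1 h 37 C; cpd pinned (DMSO), agonist mode; kinetic FL 480/540, 3 min, 1 s reads; 15 conc, n=3.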

[4] = target: KiSS-1 receptor (Homo sapiens) (UniProt Q969F8); assay: Human kisspeptin (KISS1R) small molecule agonists, calcium flux assay in KISS1R-HEK293 cells (AID 1920064; active = well fitted curve in the direction sought with a large enough effect in the repeat runs; an effect the other way counts as inactive or inconclusive)
Chain of KiSS-1 receptor (Homo sapiens) (Q969F8 whole entry, looked up): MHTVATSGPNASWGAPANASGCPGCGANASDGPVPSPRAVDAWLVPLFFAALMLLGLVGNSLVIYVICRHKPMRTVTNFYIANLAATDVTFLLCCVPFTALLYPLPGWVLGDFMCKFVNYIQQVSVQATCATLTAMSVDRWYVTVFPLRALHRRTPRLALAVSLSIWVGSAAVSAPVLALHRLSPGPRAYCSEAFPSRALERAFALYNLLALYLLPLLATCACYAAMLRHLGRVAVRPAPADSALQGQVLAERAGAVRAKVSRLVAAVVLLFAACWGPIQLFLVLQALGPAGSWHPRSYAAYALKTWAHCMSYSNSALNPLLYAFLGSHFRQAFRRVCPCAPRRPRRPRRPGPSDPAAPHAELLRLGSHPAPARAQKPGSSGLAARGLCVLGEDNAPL
Summary of the method: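 Stable human KISS1R HEK293 line; 18 h plating, 37 C/5% CO2; calcium dye 1 h 37 C; compound pin transfer; kinetic fluorescence Ex/Em 480/540, 3 min.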

[5] = G protein-coupled receptor (GPCR) small molecule agonists, calcium flux assay: HEK293 wild type cell line counter screen (AID 1920065)
Summary of the method: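 Kinetic fluorescence at Ex/Em 480/540, recorded every second over 3 min, served as the read-out after compound addition. Each compound was tested at 15 concentrations in triplicate on cells pre-loaded with calcium dye for 1 h.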

[6] = p53 small molecule agonists, cell-based qHTS assay with rat liver microsomes (AID 1963578)
Summary of the method: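 Metabolic activation by rat liver microsomes and NADPH, each 0.5 mg/mL final, added right after compounds to p53RE-bla reporter cells (4,000/well, plated 5 h earlier). 16 h at 37 C, then LiveBLAzer substrate for 2 h at room temperature in the dark; fluorescence read-out.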

[7] = p53 small molecule agonists, cell-based qHTS assay with human liver microsomes: qHTS cell viability counter screen (AID 1963579); also: nearly all actives have a fitted effect of over 45% in size
Summary of the method: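 Metabolic activation used human liver microsomes and NADPH, both 0.5 mg/mL final, over 16 hours at 37 C on p53RE-bla cells (4,000/well). Cytotoxicity measured by CellTiter-Glo luminescence, 30 min at room temperature.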

[8] = p53 small molecule agonists, cell-based qHTS assay with rat liver microsomes: qHTS cell viability counter screen (AID 1963580); also: nearly all actives have a fitted effect of over 45% in size
Summary of the method: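 Intracellular ATP, by CellTiter-Glo luminescence, defines viability. HCT-116 p53RE-bla cells, 4,000 per well, were compound-treated in the presence of rat liver microsomes and NADPH for 16 h at 37 C.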

[9] = p53 small molecule agonists, cell-based qHTS assay: qHTS cell viability counter screen (AID 1963581); also: nearly all actives have a fitted effect of over 45% in size
Summary of the method: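 HCT-116 p53RE-bla cells, 4,000/well, plated 5 h before compound pin transfer; 16 h at 37 C; bla substrate 2 h RT; then CellTiter-Glo, 30 min RT, luminescence.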

[10] = p53 small molecule agonists, cell-based qHTS assay (AID 1963582; active = well fitted activation curve with a large enough effect in the signal ratio in the repeat runs, not every such curve was filed as active; the % refers to the signal ratio)
Summary of the method: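 Reporter line: p53RE-bla. Pre-incubation 5 h, 37 C, 5% CO2; compound (DMSO, pin tool) 16 h, 37 C; B/G FRET substrate 2 h RT; fluorescence intensity read.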

[11] = target: 5-hydroxytryptamine receptor 2A (Homo sapiens) (UniProt P28223); assay: 5-hydroxytryptamine receptor 2A (HTR2A) small molecule agonists, cell-based qHTS assay (AID 1963587); also: nearly all actives have a fitted effect of over 30% in size
Chain of 5-hydroxytryptamine receptor 2A (Homo sapiens) (P28223 whole entry, looked up): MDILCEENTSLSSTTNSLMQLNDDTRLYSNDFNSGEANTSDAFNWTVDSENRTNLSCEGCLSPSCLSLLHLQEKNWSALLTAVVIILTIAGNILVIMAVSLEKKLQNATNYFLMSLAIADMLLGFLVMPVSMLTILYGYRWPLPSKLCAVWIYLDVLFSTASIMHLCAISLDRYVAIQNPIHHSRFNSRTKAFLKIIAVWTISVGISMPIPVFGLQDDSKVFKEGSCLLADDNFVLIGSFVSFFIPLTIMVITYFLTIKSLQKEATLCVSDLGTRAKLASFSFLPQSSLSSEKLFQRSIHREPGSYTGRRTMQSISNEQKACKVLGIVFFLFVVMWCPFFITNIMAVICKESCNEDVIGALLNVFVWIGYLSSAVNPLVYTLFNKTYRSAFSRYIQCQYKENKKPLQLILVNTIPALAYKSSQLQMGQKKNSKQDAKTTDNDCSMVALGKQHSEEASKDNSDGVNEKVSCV
Summary of the method: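 Kinetic calcium-flux fluorescence (2 min, 1 sec intervals) after compound addition in agonist mode. HTR2A-CHO cells were cultured 18 h, then dye-loaded 1 h at 37 C.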

[12] = target: Muscarinic acetylcholine receptor M1 (Homo sapiens) (UniProt P11229); assay: Cholinergic receptor muscarinic 1 (CHRM1) small molecule agonists, cell-based qHTS assay (AID 1963589); also: nearly all actives have a fitted effect of over 35% in size
Chain of Muscarinic acetylcholine receptor M1 (Homo sapiens) (P11229 whole entry, looked up): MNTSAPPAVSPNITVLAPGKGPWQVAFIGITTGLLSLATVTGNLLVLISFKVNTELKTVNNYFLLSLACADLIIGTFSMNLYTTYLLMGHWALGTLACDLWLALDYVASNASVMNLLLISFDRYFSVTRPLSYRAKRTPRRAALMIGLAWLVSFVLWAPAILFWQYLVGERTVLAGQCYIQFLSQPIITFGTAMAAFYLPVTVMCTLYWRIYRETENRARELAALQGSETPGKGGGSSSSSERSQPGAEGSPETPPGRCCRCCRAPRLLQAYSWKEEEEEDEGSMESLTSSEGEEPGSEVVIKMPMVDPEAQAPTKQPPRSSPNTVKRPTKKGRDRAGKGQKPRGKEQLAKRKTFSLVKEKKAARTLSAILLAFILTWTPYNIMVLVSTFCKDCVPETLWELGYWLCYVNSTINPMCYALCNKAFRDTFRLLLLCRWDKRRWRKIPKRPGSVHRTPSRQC
Summary of the method: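 Human M1 in stable CHO line; 18 h plating, 1 h dye load 37 C; cpd added (agonist mode); Ca2+ fluorescence kinetic read, 1 s intervals; 15 conc, 3 runs.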

[13] = cAMP Responsive Elements (CRE) small molecule antagonists, cell-based qHTS assay (AID 1963591; active = well fitted inhibition curve with a large enough effect in the signal ratio in the repeat runs, not every such curve was filed as active; the % refers to the signal ratio)
Summary of the method: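 Beta-lactamase reporter read by FRET substrate (LiveBLAzer B/G) after 2 h at room temperature. CRE-bla HEK293T cells had received compound plus 0.25 uM (final) NKH477 for 3 h at 37 °C.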

[14] = target: D(2) dopamine receptor (Homo sapiens) (UniProt P14416); assay: Dopamine D2 receptor (DRD2) small molecule agonists, cell-based qHTS assay (AID 1963594); also: nearly all actives have a fitted effect of over 35% in size
Chain of D(2) dopamine receptor (Homo sapiens) (P14416 whole entry, looked up): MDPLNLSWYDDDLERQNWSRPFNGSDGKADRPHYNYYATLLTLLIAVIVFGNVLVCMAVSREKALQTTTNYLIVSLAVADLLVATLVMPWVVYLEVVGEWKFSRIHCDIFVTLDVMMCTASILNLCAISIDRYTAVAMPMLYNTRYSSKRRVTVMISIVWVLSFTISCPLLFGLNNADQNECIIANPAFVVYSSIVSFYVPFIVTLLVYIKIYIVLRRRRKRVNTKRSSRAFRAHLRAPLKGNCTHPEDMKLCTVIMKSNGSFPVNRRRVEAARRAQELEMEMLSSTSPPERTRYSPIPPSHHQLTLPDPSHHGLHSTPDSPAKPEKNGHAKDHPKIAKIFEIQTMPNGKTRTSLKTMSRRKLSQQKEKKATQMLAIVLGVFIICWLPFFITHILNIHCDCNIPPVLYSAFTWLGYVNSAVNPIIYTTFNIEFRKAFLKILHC
Summary of the method: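 cAMP accumulation in DRD2-HEK293 cells measured by HTRF after 1 h detection; compounds added 10 min before NKH477 (200nM […]) forskolin-analogue stimulation, 30 min at room temperature, with Ro20-1724 present at 0.1 mM final.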

[15] = target: D(2) dopamine receptor (Homo sapiens) (UniProt P14416); assay: Dopamine D2 receptor (DRD2) small molecule antagonists, cell-based qHTS assay (AID 1963595; active = well fitted inhibition curve with a large enough effect in the signal ratio in the repeat runs, with a control signal flat; the % refers to the signal ratio)
Summary of the method: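 Readout: HTRF cAMP, cAMP-d2 competing with cellular cAMP for anti-cAMP cryptate, read after 1 h. Cells: DRD2-HEK293. Conditions: 0.1 mM Ro20-1724, 12 nM quinpirole, 200 nM NKH477, 30 min RT.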

[16] = target: Muscarinic acetylcholine receptor M1 (Homo sapiens) (UniProt P11229); assay: Cholinergic receptor muscarinic 1 (CHRM1) small molecule antagonists, cell-based qHTS assay (AID 1963588); also: nearly all actives have a fitted effect of over 40% in size; also: potency is read from the fitted curve at half-maximal effect
Summary of the method: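 CHRM1-CHO calcium-flux assay, antagonist mode. Cells were seeded 18 h, dye-loaded 1 h at 37 C and given compound for 5 min at RT, then acetylcholine was added at 50nM. FDSS fluorescence was read 3 min; 15 concentrations, three runs.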

[17] = cAMP Responsive Elements (CRE) small molecule agonists, cell-based qHTS assay (AID 1963590)
Summary of the method: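 HEK 293T CRE-bla, 2,000 cells/well, 18 h preincubation 37 C/5% CO2; cpds (DMSO) pinned, 3 h; LiveBLAzer B/G FRET substrate, 2 h RT.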

[18] = target: Beta-2 adrenergic receptor (Homo sapiens) (UniProt P07550); assay: Adrenergic beta2 receptor (ADRB2) small molecule antagonists, cell-based qHTS assay (AID 1963592); also: series mostly up to about 92 µM; nearly all actives have a fitted effect of over 50% in size
Chain of Beta-2 adrenergic receptor (Homo sapiens) (P07550 whole entry, looked up): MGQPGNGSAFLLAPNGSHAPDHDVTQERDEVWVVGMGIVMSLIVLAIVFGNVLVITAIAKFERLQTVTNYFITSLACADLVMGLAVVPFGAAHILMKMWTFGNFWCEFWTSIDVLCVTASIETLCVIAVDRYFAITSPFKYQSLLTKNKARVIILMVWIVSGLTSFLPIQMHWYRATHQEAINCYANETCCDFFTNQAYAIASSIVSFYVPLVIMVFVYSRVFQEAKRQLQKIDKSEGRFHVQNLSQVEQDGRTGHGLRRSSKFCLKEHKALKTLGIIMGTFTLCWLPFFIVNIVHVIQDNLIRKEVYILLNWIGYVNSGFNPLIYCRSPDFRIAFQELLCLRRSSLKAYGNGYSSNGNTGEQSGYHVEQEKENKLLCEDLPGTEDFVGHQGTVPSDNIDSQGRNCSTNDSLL
Summary of the method: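 Cells (CHO, stable ADRB2 overexpression) incubated 18-20hr at 37C; compounds added from DMSO; agonist mix (1nM isoproterenol, 100uM IBMX, 25uM Ro-20-1724) added; 0.5hr RT; d2-cAMP and anti-cAMP-cryptate added; 1hr RT; 665/615 nm read.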

[19] = target: 5-hydroxytryptamine receptor 2A (Homo sapiens) (UniProt P28223); assay: 5-hydroxytryptamine receptor 2A (HTR2A) small molecule antagonists, cell-based qHTS assay (AID 1963586); also: nearly all actives have a fitted effect of over 45% in size
Summary of the method: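 Antagonist-mode intracellular calcium assay: DOI (4 nM) added after 5 min compound pre-incubation at room temperature to dye-loaded HTR2A-CHO cells. Fluorescence followed for 3 min, sampled every second.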
% is scaled to controls: 0 for no effect and ±100 for the full control effect.

CC(C(O)c1ccccc1)N(C)C/C=C/c1ccccc1 (stereo not given)
inactive: Potency [1] | Potency [2] | Potency [3] | Potency [4] | Potency [5] | Potency [6] | Potency [7] | Potency [8] | Potency [9] | Potency [10] | Potency [11] | Potency [12] | Potency [13] | Potency [14] | Potency [15]

ClC(Br)Br
inactive: Potency [1] | Potency [2] | Potency [3] | Potency [4] | Potency [5] | Potency [6] | Potency [7] | Potency [8] | Potency [9] | Potency [10] | Potency [11] | Potency [16] | Potency [17] | Potency [13] | Potency [18] | Potency [14] | Potency [15]

O=C(Oc1ccc(Br)cc1)N1CCN2CCC1CC2
inactive: Potency [1] | Potency [2] | Potency [3] | Potency [4] | Potency [5] | Potency [6] | Potency [7] | Potency [8] | Potency [9] | Potency [10] | Potency [19] | Potency [11] | Potency [12] | Potency [17] | Potency [13] | Potency [18] | Potency [15]

CCOC(C(=O)OCCN(C)C)(c1ccccc1)c1ccccc1
active: Potency [16] 2.31 µM
inactive: Potency [1] | Potency [2] | Potency [3] | Potency [4] | Potency [5] | Potency [6] | Potency [7] | Potency [8] | Potency [9] | Potency [10] | Potency [19] | Potency [11] | Potency [13] | Potency [18] | Potency [15]

CCCCCCCCCCCCN=C(N)N
inactive: activity change, negative = cytotoxicity [1] -1.49% [at 3.27 µM] | activity, positive = activation [2] -21.7% [at 3.27 µM] | activity change [3] 1.72% [at 2.04 µM, hits give high values] | activation [4] 1.8% [at 2.72 µM] | activation [5] 0.159% [at 2.04 µM] | activation [6] 0.708% [at 2.33 µM] | activity change, negative = cytotoxicity [7] -3.65% [at 2.33 µM] | activity change, negative = cytotoxicity [9] 10.9% [at 2.33 µM] | activation [10] -3.75% [at 2.33 µM] | activation [11] -1.31% [at 2.65 µM] | activity, negative = inhibition [16] 8.27% [at 2.17 µM] | activation [12] -0.462% [at 2.72 µM] | activation [17] -0.694% [at 3.27 µM] | activity change, negative = inhibition [13] 1.77% [at 3.27 µM] | activity change, negative = inhibition [18] -9.86% [at 3.27 µM] | activation [14] -4% [at 3.27 µM] | activity change, negative = inhibition [15] -0.313% [at 3.28 µM]

O=C(CCl)NCO
inactive: Potency [1] | Potency [2] | Potency [3] | Potency [4] | Potency [5] | Potency [6] | Potency [8] | Potency [9] | Potency [10] | Potency [19] | Potency [11] | Potency [16] | Potency [12] | Potency [17] | Potency [13] | Potency [18] | Potency [14] | Potency [15]

Reference: PubChem BioAssay (Tox21)
